Results from PubChem BioAssay.
Calls of active or inactive are those of the source.

Tests used:
[1] = binders of probe aFSTL3 on microarray, primary screen, stem cell growth factor project, biochemical, small-molecule microarray, fluorescence 635/667 (AID 1064); settings: higher = more signal;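 note: measures binding of the biotinylated anti-FSTL3 antibody to printed compounds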
[2] = binders from COS7 lysate, DM2A8 probe, primary screen, torsin A project, cell lysate, small-molecule microarray, fluorescence 635/667 (AID 1065); settings: higher = more signal, COS7 lysate expressing mutant human TOR1A
[3] = binders of probe aFGF2 on microarray, primary screen, stem cell growth factor project, biochemical, small-molecule microarray, fluorescence 635/667 (AID 1067); settings: higher = more signal;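 note: measures binding of biotinylated aFGF2 protein to printed compounds on slides; z-score merges feature fluorescence and signal-to-noise across triplicate slides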
[4] = binders of probe aFGF10 on microarray, primary screen, stem cell growth factor project, biochemical, small-molecule microarray, fluorescence 635/667 (AID 1071); settings: higher = more signal;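 note: score merges 667 nm spot intensity and signal to noise from triplicate slides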
[5] = biological target: Neurogenic locus notch homolog protein 2 (Homo sapiens) (UniProt Q04721); assay: Notch2 binders on small-molecule microarrays, primary screen, biochemical, small-molecule microarray, 635 nm fluorescence, stem cell growth factors (AID 1073); settings: Notch2 binding, higher = more signal
Chain of Neurogenic locus notch homolog protein 2 (Homo sapiens) (Q04721 whole entry, looked up, canonical isoform): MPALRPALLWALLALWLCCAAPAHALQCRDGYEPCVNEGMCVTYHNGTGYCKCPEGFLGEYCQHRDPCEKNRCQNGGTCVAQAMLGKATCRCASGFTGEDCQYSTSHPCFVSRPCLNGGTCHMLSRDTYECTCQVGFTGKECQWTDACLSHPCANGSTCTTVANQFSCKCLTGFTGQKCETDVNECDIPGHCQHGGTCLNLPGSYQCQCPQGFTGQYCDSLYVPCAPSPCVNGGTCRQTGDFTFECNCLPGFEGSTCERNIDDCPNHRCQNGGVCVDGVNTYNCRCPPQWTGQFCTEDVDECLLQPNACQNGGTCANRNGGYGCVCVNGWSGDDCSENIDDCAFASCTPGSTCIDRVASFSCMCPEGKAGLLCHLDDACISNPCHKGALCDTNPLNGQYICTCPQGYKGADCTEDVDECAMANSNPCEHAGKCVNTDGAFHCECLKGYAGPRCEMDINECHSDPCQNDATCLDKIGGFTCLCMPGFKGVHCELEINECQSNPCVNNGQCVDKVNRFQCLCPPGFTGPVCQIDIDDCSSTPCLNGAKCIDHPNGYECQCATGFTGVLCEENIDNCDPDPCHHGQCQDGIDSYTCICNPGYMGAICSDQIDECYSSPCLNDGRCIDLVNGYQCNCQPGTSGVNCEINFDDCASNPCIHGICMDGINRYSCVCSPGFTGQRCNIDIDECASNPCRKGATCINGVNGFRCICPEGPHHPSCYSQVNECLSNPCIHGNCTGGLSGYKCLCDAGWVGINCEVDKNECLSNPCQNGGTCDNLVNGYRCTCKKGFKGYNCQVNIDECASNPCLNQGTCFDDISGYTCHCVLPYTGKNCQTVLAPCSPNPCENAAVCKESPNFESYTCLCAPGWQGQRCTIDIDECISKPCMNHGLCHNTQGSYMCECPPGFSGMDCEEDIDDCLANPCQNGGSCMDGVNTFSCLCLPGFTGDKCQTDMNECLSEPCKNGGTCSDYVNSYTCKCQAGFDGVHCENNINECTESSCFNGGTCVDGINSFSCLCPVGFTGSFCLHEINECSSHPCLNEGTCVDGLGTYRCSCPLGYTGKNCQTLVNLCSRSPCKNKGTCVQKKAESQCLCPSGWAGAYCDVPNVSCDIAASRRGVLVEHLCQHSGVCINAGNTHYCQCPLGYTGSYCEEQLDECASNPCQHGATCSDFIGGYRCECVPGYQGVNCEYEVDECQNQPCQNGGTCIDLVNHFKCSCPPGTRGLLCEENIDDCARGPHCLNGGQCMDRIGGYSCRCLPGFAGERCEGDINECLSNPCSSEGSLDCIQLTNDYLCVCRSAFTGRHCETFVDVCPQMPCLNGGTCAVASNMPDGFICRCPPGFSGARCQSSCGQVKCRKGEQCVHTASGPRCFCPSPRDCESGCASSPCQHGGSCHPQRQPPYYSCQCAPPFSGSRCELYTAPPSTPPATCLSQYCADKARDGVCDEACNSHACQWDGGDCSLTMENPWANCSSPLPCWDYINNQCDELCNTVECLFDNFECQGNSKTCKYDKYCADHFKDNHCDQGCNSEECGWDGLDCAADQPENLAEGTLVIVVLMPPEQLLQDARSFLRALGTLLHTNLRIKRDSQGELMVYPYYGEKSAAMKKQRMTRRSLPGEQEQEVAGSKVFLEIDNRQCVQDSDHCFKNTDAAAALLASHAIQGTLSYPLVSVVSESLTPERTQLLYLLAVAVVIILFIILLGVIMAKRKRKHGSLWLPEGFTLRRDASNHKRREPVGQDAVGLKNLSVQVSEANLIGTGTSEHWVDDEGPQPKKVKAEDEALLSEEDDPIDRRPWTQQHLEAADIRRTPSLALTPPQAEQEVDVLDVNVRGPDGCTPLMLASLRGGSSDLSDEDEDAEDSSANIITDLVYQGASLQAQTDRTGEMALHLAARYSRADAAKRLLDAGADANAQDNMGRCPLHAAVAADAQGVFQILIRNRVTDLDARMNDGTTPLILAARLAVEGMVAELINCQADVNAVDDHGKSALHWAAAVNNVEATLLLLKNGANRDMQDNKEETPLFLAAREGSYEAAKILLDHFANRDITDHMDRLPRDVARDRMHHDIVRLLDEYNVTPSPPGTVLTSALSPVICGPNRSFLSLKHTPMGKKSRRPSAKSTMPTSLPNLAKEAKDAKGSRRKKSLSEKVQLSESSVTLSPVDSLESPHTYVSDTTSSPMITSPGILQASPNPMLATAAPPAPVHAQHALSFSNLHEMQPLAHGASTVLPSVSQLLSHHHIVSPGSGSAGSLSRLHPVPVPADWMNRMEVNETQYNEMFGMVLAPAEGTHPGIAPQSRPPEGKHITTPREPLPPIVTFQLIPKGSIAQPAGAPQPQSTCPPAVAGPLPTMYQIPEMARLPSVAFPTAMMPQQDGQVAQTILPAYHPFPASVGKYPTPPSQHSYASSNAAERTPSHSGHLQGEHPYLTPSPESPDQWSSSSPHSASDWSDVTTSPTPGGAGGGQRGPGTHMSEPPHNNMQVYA

[6] = biological target: Pro-neuregulin-1, membrane-bound isoform (Homo sapiens) (UniProt Q02297); assay: NRG1 binders on small-molecule microarrays, primary screen, psychiatric disease protein project, biochemical, small-molecule microarray, fluorescence 635/667 (AID 1075); settings: NRG1 binding, 635 nm fluorescence, higher = more signal;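 note: score combines 667 nm spot fluorescence with signal to noise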
Chain of Pro-neuregulin-1, membrane-bound isoform (Homo sapiens) (Q02297 whole entry, looked up, the tested form may be a part, canonical isoform): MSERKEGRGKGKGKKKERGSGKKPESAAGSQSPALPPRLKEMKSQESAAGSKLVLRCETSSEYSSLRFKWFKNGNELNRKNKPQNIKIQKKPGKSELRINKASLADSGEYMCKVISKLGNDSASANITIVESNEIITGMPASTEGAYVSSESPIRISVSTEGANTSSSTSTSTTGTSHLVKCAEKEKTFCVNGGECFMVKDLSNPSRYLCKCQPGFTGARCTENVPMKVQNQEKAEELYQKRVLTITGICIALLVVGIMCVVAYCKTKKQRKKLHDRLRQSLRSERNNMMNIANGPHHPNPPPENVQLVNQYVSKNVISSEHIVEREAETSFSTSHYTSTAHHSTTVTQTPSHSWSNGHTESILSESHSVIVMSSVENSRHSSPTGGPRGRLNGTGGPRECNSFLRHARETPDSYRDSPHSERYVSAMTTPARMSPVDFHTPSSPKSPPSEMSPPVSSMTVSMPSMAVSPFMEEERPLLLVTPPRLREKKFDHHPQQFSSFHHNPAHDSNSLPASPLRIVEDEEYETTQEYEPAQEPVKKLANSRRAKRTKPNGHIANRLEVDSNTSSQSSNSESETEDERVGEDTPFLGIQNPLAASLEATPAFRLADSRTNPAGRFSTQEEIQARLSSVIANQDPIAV

[7] = test system: Neuregulin-1 EGF-like domain; assay: binders of neuregulin-1 EGF-like domain, primary screen, biochemical, small-molecule microarray, 635 nm fluorescence (AID 1081); settings: small-molecule microarray binding, higher = more signal;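 note: binding of the protein to compounds printed on small-molecule microarray slides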
[8] = FRG1 promoter luciferase signal modulators, primary screen, FRG1 inhibition for FSHD, cell-based, C2C12 myotubes, firefly/Renilla luciferase, luminescence (AID 1084); settings: higher = more signal, called active from +8 up or from −8 down
[9] = binders of probe aFST on microarray, primary screen, stem cell growth factor project, biochemical, small-molecule microarray, fluorescence 635/667 (AID 1086); settings: higher = more signal;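 note: score merges 667 nm fluorescence with signal-to-noise of each printed compound spot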
[10] = binders of probe aHhip on microarray, primary screen, stem cell growth factor project, biochemical, small-molecule microarray, fluorescence 635/667 (AID 1087); settings: higher = more signal;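 note: score merges spot fluorescence at 667nm with spot signal to noise ratio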

## CC(=O)OC[C@H]1O[C@H](CCON=C[C@@H](C)[C@H](OCc2ccccc2)C(C)C)C=C[C@@H]1OC(C)=O
[1]
  composite z-score: -0.567
[2]
  composite z-score: 0.57
[3]
  composite z-score: -0.101
[4]
  composite z-score: 0.114
[5]
  composite z-score: -0.113
[6]
  composite z-score: -0.114
[7]
  composite z-score: -0.339
[8]
  z-score: 0.447 (inactive)
[9]
  composite z-score: 0.0538
[10]
  composite z-score: 0.312

## CO[C@H]([C@@H](C)[C@H](OC)c1ccccc1)[C@H](C)[C@@H](OC)[C@H](C)C(C)=O
[1]
  composite z-score: -0.426
[2]
  composite z-score: -0.292
[3]
  composite z-score: -0.0785
[4]
  composite z-score: -0.154
[5]
  composite z-score: -0.448
[6]
  composite z-score: -0.383
[7]
  composite z-score: -0.944
[8]
  z-score: 0.425 (inactive)
[9]
  composite z-score: 0.0432
[10]
  composite z-score: 2.49

## O=C1[C@H]2[C@H]3[C@H](O)[C@H](O)CC(=NOCc4ccccc4)[C@@H]3CC[C@H]2C(=O)N1Cc1ccccc1
[1]
  composite z-score: -0.226
[2]
  composite z-score: 0.304
[3]
  composite z-score: -0.125
[4]
  composite z-score: 0.264
[5]
  composite z-score: 0.758
[6]
  composite z-score: -0.0975
[7]
  composite z-score: 0.272
[8]
  z-score: 0.341 (inactive)
[9]
  composite z-score: 0.281
[10]
  composite z-score: -0.0672

## CC(C)CON=C1C[C@@H](O)[C@@H](O)[C@@H]2[C@@H]3C(=O)N(Cc4ccccc4)C(=O)[C@@H]3CC[C@@H]12
[1]
  composite z-score: -0.404
[2]
  composite z-score: 0.129
[3]
  composite z-score: -0.141
[4]
  composite z-score: 0.256
[5]
  composite z-score: 0.455
[6]
  composite z-score: -0.344
[7]
  composite z-score: 0.211
[8]
  z-score: 0.166 (inactive)
[9]
  composite z-score: -0.313
[10]
  composite z-score: -0.199

## CO[C@@H]1COC(=O)CC=C[C@@H](C)COC(=O)[C@H](COCc2ccccc2)NC(=O)CC=C[C@H]1C
[1]
  composite z-score: -0.611
[2]
  composite z-score: 2.32
[3]
  composite z-score: -0.162
[4]
  composite z-score: -0.903
[5]
  composite z-score: -0.75
[6]
  composite z-score: -0.698
[7]
  composite z-score: -0.0535
[8]
  z-score: -1.05 (inactive)
[9]
  composite z-score: -0.268
[10]
  composite z-score: 0.0749

## CCOC(=O)C[C@H]1[C@H](OC(=O)c2ccc(C(=O)c3ccccc3)cc2)[C@@H](NC(=O)c2ccc(-c3ccccc3)cc2)c2cc(OCCCO)ccc2N1C(=O)c1ccc2ccccc2n1
[1]
  composite z-score: -0.378
[2]
  composite z-score: 0.292
[3]
  composite z-score: -0.0685
[4]
  composite z-score: 0.773
[5]
  composite z-score: 0.643
[6]
  composite z-score: 0.5
[7]
  composite z-score: 0.927
[8]
  z-score: 0.0728 (inactive)
[9]
  composite z-score: 0.465
[10]
  composite z-score: -0.193

## C[C@@H](c1ccccc1)N1C(=O)[C@H]2[C@H]3[C@H](O)[C@H](O)CC(=NNC(=O)OCc4ccccc4)[C@H]3CC[C@H]2C1=O
[1]
  composite z-score: 0.512
[2]
  composite z-score: 0.16
[3]
  composite z-score: -0.129
[4]
  composite z-score: 0.201
[5]
  composite z-score: 0.382
[6]
  composite z-score: -0.207
[7]
  composite z-score: -0.451
[8]
  z-score: 0.0168 (inactive)
[9]
  composite z-score: 0.366
[10]
  composite z-score: -0.236

## C[C@H]1CC[C@@H](C(=O)O)N[C@@H]1c1ccc(C#CCN(C)C)cc1
[1]
  composite z-score: -0.326
[2]
  composite z-score: 0.451
[3]
  composite z-score: -0.0943
[4]
  composite z-score: 0.185
[5]
  composite z-score: 0.608
[6]
  composite z-score: 0.115
[7]
  composite z-score: 0.0934
[8]
  z-score: -0.794 (inactive)
[9]
  composite z-score: 0.629
[10]
  composite z-score: -0.119

## CCN1C(=O)[C@H]2[C@H]3[C@H](O)[C@H](O)CC(=NO[C@@H]4O[C@H](CO)[C@@H](O)[C@H](O)[C@H]4O)[C@@H]3CC[C@H]2C1=O
[1]
  composite z-score: -0.0837
[2]
  composite z-score: 0.0566
[3]
  composite z-score: -0.211
[4]
  composite z-score: -0.078
[5]
  composite z-score: -1.21
[6]
  composite z-score: 0.485
[7]
  composite z-score: -1.11
[8]
  z-score: 0.183 (inactive)
[9]
  composite z-score: -0.402
[10]
  composite z-score: 0.354

## COCCOC(=O)N1C(=O)[C@@]2(c3cc(C#Cc4ccc(OC)cc4)ccc31)[C@H](c1ccc(O)cc1)N1[C@H](c3ccccc3)[C@H](c3ccccc3)OC(=O)[C@H]1[C@@H]2C(N)=O
[1]
  composite z-score: -0.513
[2]
  composite z-score: 0.258
[3]
  composite z-score: -0.031
[4]
  composite z-score: 0.602
[5]
  composite z-score: 1.35
[6]
  composite z-score: 1.17
[7]
  composite z-score: 1.26
[8]
  z-score: 0.497 (inactive)
[9]
  composite z-score: 0.674
[10]
  composite z-score: 0.291
